Data from PubChem BioAssay AID463173 (ICCB-Longwood Screening Facility, Harvard Medical School, 2010).
Screen size: about 52,000 compounds; about 4,300 (8.3%) were called active. The list comes from a sample in which actives are over-represented; it also holds similar structures and randomly drawn compounds. Values without a mark were called inactive. Cut-off read from the data, not from the text of the source: active = survival mostly below about 52% (no sharp cut-off); inactive = mostly above about 56%.

What follows are compounds tested on DeltatarO mutant (assay: growth inhibition of S. aureus wild type versus tarO mutant, primary screen, teichoic acid synthesis inhibitors, RN4220, OD600 (AID 463173)). Conditions: OD600, 18 h, active compounds read low, screened at 18.75 µg/mL (by protocol).

Structure (SMILES) | survival
CCOC(=O)c1[nH]c(C)c(CCC(=O)NC(C)c2ccccc2)c1C (stereo not drawn) | 83%
COc1ccc(N2CCN(C(=O)c3cc(-c4ccc(C)c(F)c4)on3)CC2)cc1 | 92%
CCOc1ccccc1CNC(=O)Cn1nc(N2CCN(c3ccccc3)CC2)ccc1=O | 84%
CCOC(=O)C(C)ON1C(=O)c2ccccc2C1=O (stereo not drawn) | 86%
CCOc1ccccc1N1CC(c2nc3ccccc3n2CCCCOc2cc(C)ccc2C)CC1=O (stereo not drawn) | 47% (active)
CCOc1ccc(-n2c(SCC(=O)NC3CCCC3)nnc2-c2ccoc2C)cc1 | 92%
CCOc1ccccc1CNC(=O)Cn1c(=O)c2cccn2c2ccc(F)cc21 | 68%
Cc1ccc(-c2ccc(=O)n(CC(=O)Nc3cccc(C#N)c3)n2)cc1 | 112%
CCC(C(=O)Nc1ccc(C(=O)OC)cc1)n1nc(-c2ccc(C)cc2)c2c(c1=O)CCCC2 (stereo not drawn) | 102%
CCCNc1ccc(-c2nc(-c3ccccn3)no2)cc1[N+](=O)[O-] | 111%
C=CCn1c(NC)nc2c1c(=O)[nH]c(=O)n2C | 105%
CN(Cc1ccco1)S(=O)(=O)c1nnc(NC(=O)c2ccccc2Cl)s1 | 76%
CCSc1nnc2c(n1)OC(c1ccc(C)s1)Nc1ccccc1-2 (stereo not drawn) | 71%
Cn1nccc1C(=O)NCc1ccc2c(c1)CCN2C(=O)c1ccc(F)cc1 | 65%
O=C(Nc1cc(-c2nc3cc(Cl)ccc3o2)ccc1Cl)c1cc([N+](=O)[O-])ccc1N1CCOCC1 | 50%
CCC(=O)Nc1nnc(S(=O)(=O)N2CCCCCC2)s1 | 89%
O=C(NC1CCCC1)C(c1ccncc1)N(CCCN1CCOCC1)C(=O)c1ccc(-c2ccccc2)[nH]1 (stereo not drawn) | 76%
Cc1ccc(Cc2c(C)nc3c(-c4ccccc4)c(C)[nH]n3c2=O)cc1 | 0% (active)
COc1ccccc1CNC(=O)C1CCN(c2nc3ccc(C)cc3[nH]2)CC1 | 100%
O=C(NCCc1ccc(Cl)cc1)C(=O)NCC(c1ccco1)S(=O)(=O)c1cccs1 (stereo not drawn) | 20% (active)
Cc1nn2c(-c3ccccc3)cc(-c3ccccc3)nc2c1-c1ccc(Cl)cc1 | 78%
Cc1ccc(Nc2cc(C)c(C#N)c3nc4ccccc4n23)cc1Cl | 83%

Structure (SMILES) | survival
CCSC(=C(C#N)C#N)c1cc2c([nH]1)CCCC2 | 45% (active)
Cc1ccc(N2CC(NC(=O)CCc3ccccc3)CC2=O)cc1 (stereo not drawn) | 20% (active)
O=C(Nc1ccc(Cl)cc1)c1cc2c(-c3ccccc3)nn(-c3ccccc3)c2s1 | 51%
COc1ccc2c(c1)CCc1c(C(=O)Nc3c(C)nn(Cc4c(Cl)cccc4Cl)c3C)noc1-2 | 114%
COc1ccc(NC(=O)C2CCCN(C(=O)c3cnn(-c4ccccc4)c3-n3cccc3)C2)cc1 (stereo not drawn) | 70%
Cc1cccc(NC(=O)CSc2nc3ccccc3nc2N2CCC(C)CC2)c1 | 8% (active)
COc1cc(NC(=O)c2nn(C)c3c2CS(=O)(=O)c2ccccc2-3)cc(OC)c1 | 68%
O=C(COCc1cc(-c2cccs2)on1)Nc1cccc(O)c1 | 0% (active)
O=C(NC1CC(=O)N(c2cccc(F)c2)C1)c1ccc(S(=O)(=O)N2CCCCC2)cc1 (stereo not drawn) | 91%
Cc1ccc(NCc2nnc(SCC(=O)N(Cc3ccccc3)C(C)(C)C)o2)c(C)c1 | 94%
Cc1ccc(N2C(=O)c3n[nH]c(C)c3C2c2ccc(Cl)cc2)cc1 (stereo not drawn) | 6% (active)
CCOc1ccc2[nH]c(=O)c(CN(Cc3ccccc3)C(=O)N3CCOCC3)cc2c1 | 105%
Cn1nc(C(=O)N2CCN(c3ccc(Cl)cc3)CC2)c2c1-c1ccccc1S(=O)(=O)C2 | 51%
CCC(C)Nc1nc2c(c(=O)[nH]c(=O)n2C)n1Cc1ccc(F)cc1 (stereo not drawn) | 73%
Cc1ccc2ccc(C(Nc3ccccn3)c3ccccc3)c(O)c2n1 (stereo not drawn) | 39% (active)
O=C(Nc1cccc(F)c1)C1CCN(c2nc3ccccc3nc2C(F)(F)F)CC1 | 83%
COc1ccc(CCNC(=O)CSc2nc3nc(C)c(Cc4ccc(C)cc4)c(C)n3n2)cc1OC | 55%
CCOCCCN1C(=O)c2[nH]nc(-c3ccccc3O)c2C1c1ccc(CC)cc1 (stereo not drawn) | 39% (active)
Cc1ccccc1NC(=O)CSC1=Nc2ccccc2C2=NC(Cc3ccccc3)C(=O)N12 (stereo not drawn) | 84%
CCOC(=O)c1c(C)[nH]c(CCC(=O)Nc2cc(Cl)ccc2OC)c1C | 94%
Cc1ccccc1Cn1cnc2nc3c(cc2c1=O)CC(C)CC3 (stereo not drawn) | 8% (active)
CCN(CCCNC(=O)CSc1cc(=O)n(CC)c2ccccc12)c1ccccc1 | 53%

Structure (SMILES) | survival
CCNc1nc(NCC)nc(N(n2cnnc2)S(=O)(=O)c2ccc(C)cc2)n1 | 1% (active)
O=C(O)C1CCCCC1C(=O)Nc1cccc(C(=O)N2CCCCC2)c1 (stereo not drawn) | 101%
Cc1cccc(C(=O)Nc2ccc(N3CCC(CCN4CCOCC4)CC3)c(C(=O)O)c2)c1 | 66%
O=C(CSc1oc(-c2ccccc2)nc1S(=O)(=O)c1ccc(Cl)cc1)Nc1ccc(F)cc1 | 162%
Cc1cccc(CNC(=O)c2ccc(Cn3c(SCc4ccccc4)nc4cccnc43)cc2)c1 | 92%
COc1ccc(Cl)cc1NC(=O)CSc1nnc(C)n2c1cc1occc12 | 50%
CCN(c1cccc(C)c1)S(=O)(=O)c1nnc(NC(=O)c2cccs2)s1 | 21% (active)
CNC(=O)c1c(NC(=O)c2ccc(S(=O)(=O)N3CCC(C)CC3)cc2)sc2c1CCC2 | 131%
CCN(CC)S(=O)(=O)c1nnc(NC(=O)COc2ccccc2)s1 | 100%
CC(CNC(=O)c1ccc2nc(Cc3ccccc3)oc2c1)c1ccccc1 (stereo not drawn) | 70%
O=C(NCc1ccc2c(c1)CCN2C(=O)c1ccc(F)cc1)c1ccco1 | 115%
CCCN(C(=O)c1c(C)oc2ncnc(N3CCOCC3)c12)c1ccc(Cl)c(Cl)c1 | 46%
CCOC(=O)C(CC)N1CCN(Cc2ccc(F)cc2)C(=O)C1=O (stereo not drawn) | 85%
CCn1cc(C(=O)NCc2ccc(F)cc2)c(=O)c2cc(S(=O)(=O)N(C)C)ccc21 | 81%
COc1ccc(-c2nc(-c3ccccc3)c(-c3ccc(O)cc3)[nH]2)cc1 | 1% (active)
COc1ccc(NC(=O)CN2CCC(n3c(C)nc4cc(F)ccc43)CC2)c(OC)c1 | 104%
O=C1CC(c2ccc(Br)cc2)c2c(ccc3ccccc23)N1 (stereo not drawn) | 32% (active)
COc1cccc(Cn2cc(S(=O)(=O)c3ccc(C)cc3)c(=O)c3cc4c(cc32)OCO4)c1 | 67%
O=C(Nc1ccc(Br)cc1)c1cc2nc(-c3ccccc3)cc(-c3ccccc3)n2n1 | 65%
Cc1ccc(C(C)C)c(OCC(=O)Nc2ccc(-c3nc4ncccc4o3)cc2C)c1 | 54%
O=c1c(NCc2ccccc2Cl)nccn1-c1ccccc1 | 17% (active)
Cc1ccc(Nc2ncnc3onc(C)c23)cc1Cl | 67%

Structure (SMILES) | survival
CCc1nn(CCCC(=O)NCc2ccccc2OC)c(=O)c2cc3occc3n12 | 84%
CC(C)Oc1ccc(C(=O)Nc2nnc3n2CCS3)cc1 | 124%
O=C(Cn1ccc2cc(S(=O)(=O)N3CCCCCC3)ccc21)NCCc1ccccc1Cl | 88%
COc1cccc(CNC(=O)Cn2c(=O)cc(C(F)(F)F)c3c(C)nn(C)c32)c1OC | 90%
COc1ccc(NC(=O)c2ccc(NC(=O)CCS(=O)(=O)c3cccs3)cc2)cc1OC | 50%
CCOC(=O)c1cc(S(=O)(=O)N2CCN(c3cccc(OC)c3)CC2)[nH]n1 | 108%
COc1cccc(NC(=O)C2CCCN2S(=O)(=O)c2ccc3c(c2)n(C)c(=O)c(=O)n3C)c1 (stereo not drawn) | 87%
CC(C)c1cnc2c(c1SCC(=O)N1CCCCC1)c(=O)n(C)c(=O)n2C | 107%
CCOC(=O)Cn1c(=O)n(C2CCCCC2)c2nc(-c3ccc(C(C)C)cc3)nc(C(N)=O)c21 | 61%
Cc1nc2sccn2c(=O)c1S(=O)(=O)Nc1cc(Cl)ccc1O | 51%
Cc1c(C(=O)NCc2ccccc2Br)oc2ccc3c(c12)C(=O)CC(C)(C)O3 | 83%
CC1CCCCN1C(=O)c1cc(-c2ccccc2)on1 (stereo not drawn) | 88%
CCN(c1ccccc1)c1nnc(NC(=O)Nc2ccc(Br)cc2F)s1 | 97%
Cc1cc(-c2ccccc2)n2ncc(C#N)c2n1 | 96%
CCOc1ccc(CNC(=O)c2cc3c(=O)n(Cc4cccs4)ccc3nc2C)cc1 | 112%
CC(C)NC(=O)CSc1nnc(Cc2ccccc2)n1Cc1ccco1 | 40% (active)
CCC1CN(C(=O)N2CCC(C(=O)Nc3cc(C)ccc3C)CC2)c2ccccc2O1 (stereo not drawn) | 98%
Cc1c(Cl)cccc1-n1ncc(C(=O)N2CCN(c3ncccn3)CC2)c1C1CCN(C(=O)OC(C)(C)C)CC1 | 102%
Cc1ccc2c(CNCc3cccs3)c(C(=O)O)n(Cc3ccc(F)cc3)c2c1 | 82%
Cc1cc(N2CCC(C)CC2)nc2ccc(NC(=O)CCC(=O)N3CCN(c4cccc(C(F)(F)F)c4)CC3)cc12 | 31% (active)
Oc1ccc(CNc2ccccc2Cl)c2cccnc12 | 115%
O=C(Cc1ccccc1)Nc1c(C(=O)Nc2ccccc2F)oc2ccccc12 | 83%
